Assay outcomes (PubChem BioAssay)
Compounds with a hit are over-represented: about 1.2% of the library has one in this group of screens.
KCNH2 3.1 inh: blocks the human KCNH2 3.1 channel isoform; U2OS KCNH2 3.1, thallium flux FluxOr; hits give low values; activity change, % (tested at about 1.8 µM); hit rate 0.95% among 340,000;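 active = maximum activity change below -70%; inconclusive = maximum activity change from -70% to -50%; inactive = maximum activity change above -50%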;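 also: thallium influx rate constant from kinetic fluorescence after stimulation buffer; % is scaled to controls: 0 for no effect and ±100 for the full control effect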
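Thallium flux via FluxOr fluorescence (Red40 quencher, 45 min loading) in U2OS cells virally expressing the KCNH2 3.1 isoform (1.77 x 10^8 /mL virus, overnight at 37 C). Rate constants from 2-min kinetic reads post-stimulation, normalised to positive and negative controls.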
TRPV1 PAM: enhances activation of the human vanilloid receptor TRPV1. Q8NER1. TRPV1-expressing cells, Fluo-8 calcium influx, capsaicin EC20 potentiation. potentiation, % at 8.33 µM. hit rate 0.02% among 320,000. AID 540277; in the data active = potentiation above about 80%; inconclusive = between about 30% and that limit; also: 0% is about no effect
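Cells expressing TRPV1 were dye-loaded with Fluo-8 and read kinetically: 10 s baseline, 3 min after compound (agonist portion), then 2 min after EC20 capsaicin (allosteric enhancer portion). Calcium-bound dye fluorescence at 480/520 nm.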
TRPV1 ag: activates the human vanilloid receptor TRPV1. Q8NER1. TRPV1-expressing cells, Fluo-8 calcium influx, agonist mode. activation, % at 8.33 µM. hit rate 0.19% among 320,000; in the data active = activation above about 80%; inconclusive = between about 30% and that limit; also: 0% is about no effect
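Fluo-8 calcium influx in TRPV1-expressing cells, kinetic read (ex 480/em 520 nm). Compound added and read 3 min for agonist activity, followed by capsaicin at EC20 final and 2 min further read for enhancement.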
hERG WT inh: KCNH2 (human, wildtype) channel inhibition | U2OS, BacMam KCNH2, thallium flux FluxOr; hits give low values | activity change, % at 1.84 µM | hit rate 0.37% among 340,000;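 active = maximum activity change below -70%; inconclusive = maximum activity change between -70% and -50%; inactive = maximum activity change above -50%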; also: % is scaled to controls: 0 for no effect and ±100 for the full control effect
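U2OS cells transduced with wild-type KCNH2 virus are loaded with FluxOr dye for 45 min, and thallium flux is measured in kinetic reads before and after stimulation buffer. Rate constants are normalized to DMSO controls.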
* hit, by the source's call; ? = inconclusive; · = not tested or not shown.

SMILES | KCNH2 3.1 inh | TRPV1 PAM | TRPV1 ag | hERG WT inh
Cc1c(CNC(=O)C2CC2)c(-n2cccc2)n(Cc2ccccc2)c1C | 2 | -11 | -1 | -2
CCCCCCCCC(=O)c1c(OC)oc(C=O)cc1=O | 7 | · | · | 17
COc1ccc(S(=O)(=O)N2CCN(CC(=O)NC(C)c3cccs3)CC2)cc1 (stereo unspecified) | -5 | · | · | 4
Cc1ccc(CN(CC(O)COc2cccc3[nH]cc(C)c23)C(C)(C)C)cc1 (stereo unspecified) | -74* | 24 | -3 | -7
COc1ccc(NC(=O)c2cccn(CC=C(C)C)c2=O)cc1 | -102* | -26 | ? | -3
Cc1cc(C(=O)Nc2ccc(C(=O)O)cc2)c(C)o1 | 11 | 10 | 0 | -12
O=C(Nc1ccnn1C1CCN(C/C=C/c2ccccc2)CC1)c1cccc(F)c1 | -99* | 3 | -3 | -92*
Cc1csc2c(N3CCN(C(=O)Nc4ccc(OC(F)(F)F)cc4)CC3)ncnc12 | -92* | -3 | 14 | 5
O=C(c1ccc(NC(=O)C2(c3ccccc3)CCOCC2)cc1)N1CCOCC1 | 7 | 11 | -1 | 7
CCCCCN(C(=O)CCC(=O)OC(C)C(=O)c1ccccc1)c1c(N)n(CCCC)c(=O)[nH]c1=O (stereo unspecified) | -1 | -7 | 1 | -7
CCNS(=O)(=O)c1ccc(CCC(=O)NCCC2=CCCCC2)cc1 | -45 | -30 | 2 | -243*
OC(CNCc1ccccn1)c1ccccc1 (stereo unspecified) | 12 | -1 | 2 | 2
Cc1ccc(-c2nc(CS(=O)(=O)CC(=O)NCCN3CCOCC3)c(C)o2)cc1 | 9 | 2 | -1 | -187*
CCCC(C)Sc1nc2c([nH]1)c(=S)n(C)c(=O)n2C (stereo unspecified) | -15 | · | · | -157*
CCOC(=O)c1c(NC(=O)c2cc3n(n2)C(C(F)(F)F)CC(c2cccs2)N3)sc(C)c1C (stereo unspecified) | -78* | 20 | 1 | -4
CC1=C(C(=O)OCc2ccccc2)C(c2ccccc2[N+](=O)[O-])NC(=O)N1C (stereo unspecified) | 4 | 1 | 5 | 4
CC(C)(C)Cc1c(-c2ccc(F)cc2)nc2ccc(Br)cn12 | -14 | · | · | 7
CCOC(=O)C1C(=O)N(O)CC1c1cccc(Oc2ccccc2)c1 (stereo unspecified) | -75* | 7 | 1 | -2
CCOC(=O)C1(CCCc2ccccc2)CCN(C2CCSCC2)CC1 | -107* | -4 | 11 | -126*
COc1ccc(OCC(O)Cn2c(=N)n(Cc3ccccc3)c3ccccc32)cc1 (stereo unspecified) | -7 | -10 | 1 | -1
Cc1cc(OC(=O)Nc2ccccc2)ccc1Cl | 9 | · | · | 5
COC(=O)c1ccccc1-c1c2ccc(=N)cc-2oc2cc(N)ccc12 | ? | -5 | 123* | -118*
CCc1nc(Nc2cccc(OC)c2)c2oc3ccccc3c2n1 | 12 | 0 | 81* | -10
CC(C)CNC(=O)C1CCN(c2ccc(S(=O)(=O)N3CCOCC3)cc2Cl)CC1 | 13 | -40 | -2 | -8
Cc1ccc(SC[C@H](Cc2ccccc2)N2CC[C@@H](C)CCC2=O)cc1 | -126* | -23 | ? | -1
SMILES | KCNH2 3.1 inh | TRPV1 PAM | TRPV1 ag | hERG WT inh
CCCCCn1c(=O)[nH]c2cc(C(=O)NCCCN(CC)CC)ccc2c1=O | -84* | -12 | 2 | 5
CN(Cc1ccccc1)S(=O)(=O)c1cccc2cccnc12 | 20 | 15 | -7 | -76*
CCCNC(=O)c1csc2c1CCCCC2 | -78* | -12 | 27 | 0
O=C(CN1CCN(CC(=O)c2ccc(Cl)cc2)CC1)c1ccc(Cl)cc1 | -5 | · | · | 4
CCc1ccc2nc(SCC(=O)Nc3nnc(C)s3)c(C)cc2c1 | -91* | -1 | 1 | -6
COc1ccc(C(=O)Nc2ccccc2N2CCN(C(=O)C(C)C)CC2)cc1Cl | -3 | -11 | ? | -4
CCOc1ccc(CCN2C(=S)N([C@@H](Cc3ccc(O)cc3)CN3CCCC3CN3C(=S)NC[C@@H]3Cc3ccc(O)cc3)C[C@@H]2CC(C)C)cc1 (stereo partly specified) | -28 | · | · | -80*
N#CC(C(=O)NC1CC1)c1nc2ccccc2nc1N1CCN(C/C=C/c2ccccc2)CC1 (stereo unspecified) | -86* | -9 | 22 | -104*
COc1ccc(NC(=O)c2cc(-c3ccccc3)on2)cc1OC | -76* | 7 | 2 | 4
CNc1ccc2c3c(cccc13)C(=O)N(C)C2=O | -7 | -3 | 103* | -15
Cc1ccc(C(C)C)c(O)c1C(=O)O | -1 | · | · | 5
